# Results as given in PubChem BioAssay (EPA / NIEHS).
# The source made the active and inactive calls. The calls were made as follows: active = hit-call score of the fitted dose curve at least 0.9, where 1 is the maximum; inactive = score below 0.9.
# Experiments:
# Conditions in all cases: primary human HUVEC with PBMC; actives raise or lower the signal
# [1] = read-out: Interleukin-1 alpha (IL1a), IL1A (gene 3552); assay: BSK_LPS_IL1a: BioMAP Diversity Plus: LPS Assay for Interleukin-1 alpha (IL1a) Biomarker Activity (AID 2283080)
# In short: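 Human umbilical vein endothelial cells co-cultured with PBMC and stimulated with LPS; IL-1a measured by ELISA 24 h after dosing. Bidirectional fitting against DMSO; cytotoxicity checked by SRB staining in parallel cultures.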
# [2] = read-out: Monocyte Chemoattractant Protein-1 (MCP1), CCL2 (gene 6347); assay: BSK_LPS_MCP1: BioMAP Diversity Plus: LPS Assay for Monocyte Chemoattractant Protein-1 (MCP1) Biomarker Activity (AID 2283081);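 as to AC50: secreted MCP-1 protein quantified by ELISA in culture supernatant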
# In short: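 Human umbilical vein endothelial cells co-cultured with PBMC, LPS-stimulated; secreted MCP-1 measured by ELISA 24 h after compound addition. Bidirectional curve fitting against DMSO baseline; SRB total-protein staining in parallel cultures for cytotoxicity.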
# [3] = BSK_LPS_PGE2: BioMAP Diversity Plus: LPS Assay for Prostaglandin E2 (PGE2) Biomarker Activity (AID 2283082);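 as to AC50: secreted prostaglandin E2 measured by ELISA in LPS-stimulated co-culture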
# In short: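 HUVEC plus PBMC co-culture stimulated with LPS; secreted PGE2 quantified by ELISA 24 h after chemical dosing. Activity fitted bidirectionally against DMSO as negative control and baseline; parallel SRB total-protein staining served as cytotoxicity check.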
# [4] = read-out: Macrophage colony-stimulating factor (MCSF), CSF1 (gene 1435); assay: BSK_LPS_MCSF: BioMAP Diversity Plus: LPS Assay for Macrophage colony-stimulating factor (MCSF) Biomarker Activity (AID 2283083)
# In short: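 HUVEC–PBMC co-culture, M-CSF measured by ELISA 24 h after chemical dosing. Fitted in both directions relative to DMSO as negative control; overt cytotoxicity assessed by SRB total-protein staining in parallel cultures.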
# [5] = read-out: Tissue Factor, F3 (gene 2152); assay: BSK_LPS_TissueFactor: BioMAP Diversity Plus: LPS Assay for Tissue Factor Biomarker Activity (AID 2283084)
# In short: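 Human umbilical vein endothelial cells co-cultured with PBMC were dosed with compound. Cell-surface CD142 was measured by ELISA 24 h later. Activity was fitted bidirectionally against DMSO, with SRB total-protein staining in parallel cultures for cytotoxicity.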
# [6] = read-out: Tumor necrosis factor (Homo sapiens) (UniProt P01375); assay: BSK_LPS_TNFa: BioMAP Diversity Plus: LPS Assay for Tumour Necrosis Factor alpha (TNFa) Biomarker Activity (AID 2283085);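 as to AC50: TNFa protein level quantified by ELISA in the co-culture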
# In short: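 Human umbilical vein endothelial cells co-cultured with PBMC were exposed to test chemical and TNFa measured by ELISA 24 h after dosing. Bidirectional curve fitting was done relative to DMSO as negative control and baseline.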
# [7] = read-out: Vascular cell adhesion molecule 1 (VCAM1), VCAM1 (gene 7412); assay: BSK_LPS_VCAM1: BioMAP Diversity Plus: LPS Assay for Vascular cell adhesion molecule 1 (VCAM1) Biomarker Activity (AID 2283086)
# In short: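 Human umbilical vein endothelial cells co-cultured with peripheral blood mononuclear cells under LPS stimulation were exposed to test chemical for 24 h. VCAM-1 levels were then measured by ELISA, with bidirectional curve fitting relative to DMSO as negative control and baseline.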
# CD38, CD38 (gene 952) = assay: BSK_SAg_CD38: BioMAP Diversity Plus: SAg Assay for CD38 Biomarker Activity (AID 2283087)
# In short: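 Fluorescence ELISA of cell-surface CD38 served as the read-out, with either increase or decrease fitted against DMSO controls. Cells were a human umbilical vein endothelium plus PBMC co-culture under SEB/TSST-1 stimulation, measured 24 h after dosing.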
# CD40, CD40 (gene 958) = assay: BSK_SAg_CD40: BioMAP Diversity Plus: SAg Assay for CD40 Biomarker Activity (AID 2283088)
# In short: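 HUVEC plus PBMC co-culture, superantigen-activated, with CD40 read by ELISA 24 h after dosing. Curves fitted in both directions against DMSO. Overt cytotoxicity checked by parallel SRB total-protein staining.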
# CD69, CD69 (gene 969) = assay: BSK_SAg_CD69: BioMAP Diversity Plus: SAg Assay for CD69 Biomarker Activity (AID 2283089);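 as to AC50: cell surface CD69 protein quantified by ELISA with fluorescence detection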
# In short: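 ELISA, fluorescence read-out: CD69 on human umbilical vein endothelial cell + PBMC co-culture, 24 h post-dosing. Gain or loss of signal fitted bidirectionally against DMSO baseline.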
# Chain of Tumor necrosis factor (Homo sapiens) (P01375 whole entry, looked up): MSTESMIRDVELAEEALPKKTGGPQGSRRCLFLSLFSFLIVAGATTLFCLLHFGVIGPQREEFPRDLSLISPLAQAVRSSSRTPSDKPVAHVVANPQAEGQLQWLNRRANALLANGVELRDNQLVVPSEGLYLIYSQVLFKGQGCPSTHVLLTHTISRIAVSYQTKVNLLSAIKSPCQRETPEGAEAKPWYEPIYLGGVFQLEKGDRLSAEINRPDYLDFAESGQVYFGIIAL
Structure (SMILES),outcome [1],outcome [2],AC50 [3],AC50 [4],outcome [5],AC50 [6],outcome [7],"AC50 (CD38, CD38 (gene 952))","AC50 (CD40, CD40 (gene 958))","outcome (CD69, CD69 (gene 969))",outcome [3],outcome [4],outcome [6],"outcome (CD38, CD38 (gene 952))","outcome (CD40, CD40 (gene 958))",AC50 [5],"AC50 (CD69, CD69 (gene 969))",AC50 [7],AC50 [2]
COC(=O)c1c(C(F)F)nc(C(F)(F)F)c(C2=NCCS2)c1CC(C)C,inactive,inactive,12.2 µM (active),14.3 µM (active),inactive,8.66 µM (active),inactive,25.7 µM (active),24 µM (active),inactive,,,,,,,,,
Clc1cccc(C(Cl)(Cl)Cl)n1,inactive,inactive,,,inactive,,inactive,,,inactive,inactive,inactive,inactive,inactive,inactive,,,,
COP(=O)(OC)O/C(C)=C/C(=O)N(C)C,inactive,inactive,17.3 µM (active),,inactive,,inactive,,,inactive,,inactive,inactive,inactive,inactive,,,,
Clc1nc(Cl)nc(Nc2ccccc2Cl)n1,inactive,inactive,,,inactive,,inactive,,,inactive,inactive,inactive,inactive,inactive,inactive,,,,
CN/C(=N\[N+](=O)[O-])NCc1cnc(Cl)s1,inactive,inactive,,,inactive,,inactive,,,inactive,inactive,inactive,inactive,inactive,inactive,,,,
Nc1c(Cl)c(F)nc(OCC(=O)O)c1Cl,inactive,inactive,,,,,inactive,,,inactive,inactive,inactive,inactive,inactive,inactive,5.36 µM (active),,,
Cc1c(COC(=O)[C@@H]2[C@H](/C=C(\Cl)C(F)(F)F)C2(C)C)cccc1-c1ccccc1,inactive,inactive,4.57 µM (active),3.53 µM (active),inactive,,inactive,,16.5 µM (active),,,,inactive,inactive,,,5.92 µM (active),,
CC(C)Oc1cccc(NC(=O)c2ccccc2C(F)(F)F)c1,inactive,inactive,,,inactive,,inactive,,,inactive,inactive,inactive,inactive,inactive,inactive,,,,
CNC(=O)Oc1cccc2ccccc12,inactive,inactive,1.63 µM (active),20 µM (active),inactive,,,,,inactive,,,inactive,inactive,inactive,,,9.39 µM (active),
COP(=S)(OC)SCn1nnc2ccccc2c1=O,inactive,,13.8 µM (active),,,5.58 µM (active),,,20 µM (active),,,inactive,,inactive,,16.9 µM (active),20 µM (active),20 µM (active),20 µM (active)
COc1cc(OC)nc(NC(=O)NS(=O)(=O)c2ncccc2OCC(F)(F)F)n1,inactive,inactive,,,inactive,,inactive,,,inactive,inactive,inactive,inactive,inactive,inactive,,,,
CS(=O)(=O)c1ccc(C(=O)C2C(=O)CCCC2=O)c([N+](=O)[O-])c1,inactive,inactive,,,inactive,,inactive,,,inactive,inactive,inactive,inactive,inactive,inactive,,,,
CCOP(=O)(OCC)Oc1nc(Cl)c(Cl)cc1Cl,inactive,inactive,,,inactive,35.9 µM (active),,29.6 µM (active),20 µM (active),,inactive,inactive,,,,,23.1 µM (active),16.7 µM (active),
CCOC(=O)C(C)OC(=O)c1cc(Oc2ccc(C(F)(F)F)cc2Cl)ccc1[N+](=O)[O-] (stereo not given),inactive,inactive,2.12 µM (active),,inactive,3.73 µM (active),inactive,9.17 µM (active),3.97 µM (active),,,inactive,,,,,12.8 µM (active),,
CN=C=S,inactive,inactive,,,inactive,,inactive,10 µM (active),13.5 µM (active),inactive,inactive,inactive,inactive,,,,,,
O=C(Nc1ccccc1-c1ccc(Cl)cc1)c1cccnc1Cl,inactive,inactive,,,inactive,,inactive,,,inactive,inactive,inactive,inactive,inactive,inactive,,,,
COC(=O)N(C(=O)N1CO[C@@]2(C(=O)OC)Cc3cc(Cl)ccc3C2=N1)c1ccc(OC(F)(F)F)cc1,inactive,inactive,,,inactive,,inactive,5.95 µM (active),5.46 µM (active),,inactive,inactive,inactive,,,,6.93 µM (active),,
CC(C)(C)C(=O)C(Oc1ccc(Cl)cc1)n1cncn1 (stereo not given),inactive,inactive,,,inactive,,inactive,,,inactive,inactive,inactive,inactive,inactive,inactive,,,,
